Assay outcomes deposited in PubChem by Broad Institute.
Only some compounds are listed: those with a hit (about 4% of all), similar ones and a draw of the others.
MITF TRPM1 inh = MITF TRPM1 promoter inhibition in SK-MEL-5 cells. SK-MEL-5 TRPM1 promoter luciferase, 24 h. inhibition, % at 12.5 µM. actives 0.83% (n = 330,000). AID 488899;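 active means mean inhibition across replicates of 60% or more, whatever share of single replicates reaches that level; inconclusive means some that reach 60%, reason not given; inactive means mean inhibition across replicates below 60%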
MITF TRPM1 HTS = activators of MITF-driven TRPM1 promoter activity in SK-MEL-5 cells | SK-MEL-5 TRPM1-promoter luciferase, 24 h; % of positive control, neutral wells = 0 | activation, % at 12.5 µM | actives 0.75% (n = 300,000) | AID 588334;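 active means mean activation of at least 80% with every replicate also reaching 80%; inconclusive means mean reaches 80% but some replicate falls short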;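 further: 0% = neutral control wells and 100% = parthenolide positive control wells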
PAX8 reporter = inhibitors of PAX8 transcriptional activity in RMG-I cells; RMG-I TPO-luciferase reporter, SteadyGlo, 24 h; AID 652154; inhibition, % at 12.6 µM; actives 1.2% (n = 360,000);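 active means mean replicate inhibition at least 60% with every replicate also reaching 60%; inconclusive means only one of the two criteria is met; inactive means mean below 60% and not all replicates reaching 60%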;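 further: luciferase light reporting Pax8 driven TPO promoter activity; plate controls were median of neutral control wells for no effect and mitoxantrone controls for full effect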
esBAF inh = inhibitors of esBAF chromatin remodeling in mouse ES cells | reporter increase, % at 12.5 µM | AID 602393 | Bmi1-luciferase knock-in reporter, 24 h; 100% = twice the neutral-well signal | actives 2% (n = 350,000); in the data active means activation above about 40%; inconclusive means no clear call, values can overlap the other calls;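 further: 0% = median of the plate's neutral control wells and 100% = double that signal; a rise in the Bmi1 reporter signal indicates esBAF inhibition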
Wnt bcat act = activates Wnt/beta-catenin signaling in a reporter cell assay | activator, plate reader | activation, % at 9.35 µM | actives 1.2% (n = 300,000); in the data active means activation above about 30%, passing the limit was not always enough; inconclusive means no clear call, values can overlap the other calls;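 further: 0% = neutral control wells and 100% = positive control wells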
EWS-Fli inh = inhibitors of EWS/Fli oncoprotein transcriptional activity; AID 651661; A673 NR0B1-luciferase reporter, viability-normalised; actives 0.67% (n = 350,000); inhibition, % at 12.6 µM;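 active means mean inhibition of at least 50% after viability correction, with every replicate also passing that limit; inconclusive means mean reaches 50% but only one of two replicates passes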;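 further: firefly luciferase signal divided by Alamar Blue viability fluorescence both relative to DMSO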
* hit, by the source's call; ? = inconclusive; nt = no result given.

SMILES | MITF TRPM1 inh | MITF TRPM1 HTS | PAX8 reporter | esBAF inh | Wnt bcat act | EWS-Fli inh
CCOc1cc(C2C(C(=O)N3CCCCC3)=C(C)NC3=C2C(=O)CC(C)(C)C3)ccc1O (stereo unspecified) | 6 | -5 | 13 | 0 | 54* | nt
Cc1ccc([N+](=O)[O-])cc1NC(=O)c1ccc2c(c1)OCO2 | 2 | 2 | 19 | nt | -1 | -12
CCNC(=O)C[C@@H]1CC[C@H]2[C@@H](COc3ccc(NS(C)(=O)=O)cc3C(=O)N2C)O1 | nt | nt | -10 | -1 | nt | 3
C[C@@H]1CN([C@@H](C)CO)S(=O)(=O)c2ccc(-c3cccnc3)cc2O[C@@H]1CN(C)C(=O)NC1CCCC1 | nt | nt | 9 | 1 | nt | -4
C[C@H]1CN([C@@H](C)CO)C(=O)c2cccc(NS(C)(=O)=O)c2O[C@H]1CN(C)CC1CC1 | nt | nt | 0 | -2 | nt | -8
COc1cc(C(=O)NNC(=S)NC(=O)c2ccccc2C)cc(OC)c1OC | 16 | -19 | 31 | nt | -6 | nt
C[C@@H]1CCCCO[C@H](CN(C)C(=O)C2CCCCC2)[C@@H](C)CN([C@@H](C)CO)C(=O)c2cc(NC(=O)C3CCCCC3)ccc2O1 | nt | nt | 20 | 0 | nt | 11
C[C@@H]1CN([C@@H](C)CO)C(=O)c2cc(NC(=O)c3ccncc3)ccc2O[C@@H](C)CCCCO[C@@H]1CN(C)S(=O)(=O)c1ccc(F)cc1 | nt | nt | nt | -8 | nt | -4
COc1ccc2oc(=N)c(C(=O)Nc3cccc(C)c3C)cc2c1 | -87 | 70 | -59 | 80* | -4 | -58
CCc1ccc(-c2cc3c(=O)n(CC(=O)NCCCN4CCC(Cc5ccccc5)CC4)nc(C)n3n2)cc1 | 96* | -95 | -4 | -21 | 4 | 3
O=C1c2cccc3cc([N+](=O)[O-])cc(c23)C(=O)N1CCN1CCCC1 | 84* | -82 | 90* | -87 | 1 | 69*
O=C(C[C@H]1C[C@@H]2c3cc(NS(=O)(=O)c4ccc(F)cc4)ccc3O[C@@H]2[C@@H](CO)O1)NCc1cc(F)ccc1F | nt | nt | nt | 14 | nt | 14
Cc1nc2c(nc1C)C(=O)c1ccccc1C2=O | 105* | nt | 6 | nt | -3 | 21
C[C@@H]1CN([C@@H](C)CO)C(=O)c2cccc(NC(=O)Nc3ccc(F)cc3)c2O[C@@H]1CN(C)Cc1ccccc1 | nt | nt | -27 | 4 | nt | 1
Cc1nn(-c2ccc(N3CCCCC3)nn2)c(C)c1CCC(=O)Nc1ccc(F)cc1 | -81 | 79 | -106 | 29 | 16 | nt
COc1ccc(S(=O)(=O)Nc2ccc3c(c2)C(=O)N([C@@H](C)CO)C[C@@H](C)[C@H](CN(C)C(=O)NC2CCCCC2)OCCCC[C@@H](C)O3)cc1 | nt | nt | 17 | 15 | nt | -12
COCCCNC1=C(Cl)C(=O)c2ccccc2C1=O | 39 | nt | 1 | nt | 0 | -40
O=C(CCn1c(=O)oc2ccccc21)Nc1ccc2c(c1)OCCO2 | -44 | 41 | -125 | 57* | 23 | -49
COc1cc2c(c(OC)c1OC)-c1ccc(SC)c(=O)cc1C(NC=O)CC2 (stereo unspecified) | 64* | nt | 100* | nt | -4 | 62*
CO[C@H]1CN(C)C(=O)c2cc(NC(=O)Nc3ccc(Cl)cc3)ccc2OC[C@H](C)N(C)C[C@@H]1C | nt | nt | 19 | 3 | nt | 13
CC(C)(C)OC(=O)COc1ccc(/C=N/NC(=O)CN2CCCCC2)cc1 | -35 | 35 | -12 | 52* | 6 | -11
C[C@@H]1CCCCO[C@@H](CN(C)Cc2ccc(Cl)c(Cl)c2)[C@H](C)CN([C@H](C)CO)C(=O)c2cc(NS(=O)(=O)c3ccc(Cl)cc3)ccc2O1 | nt | nt | 102* | -1 | nt | 25
O=C(NCc1ccncc1)c1ccc2nc(Cc3ccccc3F)oc2c1 | 3 | 1 | 8 | 9 | -1 | 5
COc1ccc2oc(=O)c(C(=O)N3CCN(c4ccccc4C)CC3)cc2c1 | -110 | 105* | nt | 76* | 49* | nt
C[C@H](O)C#Cc1ccc2c(c1)O[C@H](CN(C)Cc1ccc(-c3ccccc3)cc1)[C@H](C)CN([C@H](C)CO)S2(=O)=O | nt | nt | 41 | 1 | nt | 12
SMILES | MITF TRPM1 inh | MITF TRPM1 HTS | PAX8 reporter | esBAF inh | Wnt bcat act | EWS-Fli inh
N#CCC(=O)Nc1ccc(C(=O)OCC(=O)NC(=O)Nc2ccc3c(c2)OCCO3)cc1 | -43 | 58 | -192 | 61* | 29 | -64
C[C@H]1CN([C@@H](C)CO)C(=O)c2cc(C#CC3CC3)cnc2O[C@@H]1CN(C)Cc1ccccn1 | nt | nt | nt | -1 | nt | 2
Cc1noc(C)c1NC(=O)N(C)C[C@H]1Oc2ccc(NC(=O)CCCN(C)C)cc2CC(=O)N([C@@H](C)CO)C[C@@H]1C | nt | nt | -14 | -4 | nt | -6
COC(=O)C[C@H]1C=C[C@@H](NC(=O)C2CC2)[C@@H](CO)O1 | nt | nt | -27 | nt | 45* | -1
Oc1ccc(Cc2ccccc2)c2cccnc12 | nt | nt | 87* | -32 | -1 | 29
C[C@H]1CCCCO[C@H](CN(C)Cc2ccc(C(F)(F)F)cc2)[C@@H](C)CN([C@@H](C)CO)C(=O)c2cc(NC(=O)c3ccncc3)ccc2O1 | nt | nt | 28 | -6 | nt | 14
C[C@@H]1CN([C@@H](C)CO)C(=O)c2c(c3ccccc3n2C)-c2ccccc2CO[C@@H]1CN(C)S(=O)(=O)c1ccsc1 | nt | nt | -11 | 0 | nt | 0
Cc1noc(C)c1NC(=O)Nc1cccc2c1O[C@@H](CN(C)C(=O)Nc1ccc3c(c1)OCO3)[C@H](C)CN([C@H](C)CO)C2=O | nt | nt | 5 | -3 | nt | -5
FC(F)(F)c1nc2ccccc2n2c(-c3ccc(Cl)cc3)nnc12 | 76* | -74 | nt | nt | nt | nt
CCS(=O)(=O)N1CC2(CN(Cc3ccc(OC)cc3)[C@@H](CO)c3c2c2ccc(OC)cc2n3C)C1 | nt | nt | nt | nt | nt | 4
C[C@@H]1CN([C@H](C)CO)C(=O)c2cc(NC(=O)Nc3ccc(F)cc3)ccc2O[C@@H](C)CCCCO[C@@H]1CN(C)C(=O)c1ccccc1 | nt | nt | 7 | 0 | nt | 1
O=C(N/N=C\c1ccccc1)c1ccccc1-n1cccc1 | 11 | -10 | -1 | nt | -1 | 2
CCCC#Cc1cnc2c(c1)C(=O)N([C@@H](C)CO)C[C@@H](C)[C@@H](CN(C)C(=O)C1CCC1)O2 | nt | nt | nt | -4 | nt | -3
Cc1cc(C(=O)Nc2cccc(C(=O)O)c2)oc1C | 87* | -85 | nt | -60 | -4 | nt
Cc1ccccc1OCc1nc2ccccc2c(=O)n1N | -30 | nt | nt | 28 | -4 | nt
CCNC(=O)[C@@H]1[C@@H](CO)[C@@H]2Cn3c(cccc3=O)[C@H]1N2Cc1cc(F)ccc1F | nt | nt | nt | nt | nt | -34
CNC[C@@H](C)NC[C@@H](Cc1ccccc1)NCCc1ccccc1 | -18 | 20 | -9 | 1 | -1 | 11
COc1ccc(C(=O)Cc2cc(OC)c(OC)cc2[N+](=O)[O-])c(OC)c1 | -26 | 30 | nt | 52* | 11 | -45
Cc1ccc(CN(C)C(=O)c2ccc(S(=O)(=O)N3CCCCCC3)cc2)o1 | -11 | 13 | 5 | -2 | 36* | 5
O=C(CSc1ccccc1)Nc1ccc2c(c1)OCCO2 | -50 | 50 | -247 | 54* | 33* | nt
C[C@@H]1CN([C@H](C)CO)C(=O)c2cc(NS(=O)(=O)c3ccccc3)ccc2O[C@@H](C)CCCCO[C@H]1CN(C)C(=O)Nc1ccc(C(F)(F)F)cc1 | nt | nt | 43 | -3 | nt | 32
O=C(CSc1ccccn1)c1ccc2c(c1)OCO2 | -68 | nt | -101 | 51* | 47* | nt
O=C(N/N=C/c1ccc([N+](=O)[O-])s1)c1ccccc1 | 105* | -105 | 20 | -71 | 1 | 63*
O=C(Nc1ccc(F)c(Cl)c1)c1ccc2sc([C@H]3C[C@H](O)[C@@H](CO)O3)nc2c1 | nt | nt | -84 | 62* | -3 | -83
